Measured values reported in PubChem BioAssay (NCATS).
Records with an inconclusive call do not appear. The source made the active and inactive calls. Unless noted, calls come from the whole dose curve; as a rule, active = well fitted curve in the direction sought with a large enough effect; inconclusive = small, poorly fitted or top-dose-only effect, or another doubt; inactive = no such curve, though single readings can be large; an effect the other way counts as inactive or inconclusive.

Experiments:
[1] = Cellular Toxicity (caspase-3) HepG2 (AID 654); conditions: HepG2 caspase-3 activation, luminescence, 0% = DMSO only, 100% = tamoxifen; series mostly up to 92.2 µM;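 note: cells exposed to compound for 16 hours before reading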
How it was run: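 Cells plated 5 hr at 37 °C, compound added, incubated 16 hr at 37 °C. Caspase-Glo 3/7 reagent followed, 20 min at room temperature, then luminescence read. Activation scored as signal increase; AC50 from Hill fit.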

[2] = Cellular Toxicity (caspase-3) Jurkat (AID 655); conditions: Jurkat caspase-3 activation, luminescence, DMSO = 0%, tamoxifen = 100%; series mostly up to 92.2 µM;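 note: cells exposed to compound for 16 h at 37 °C before reading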
How it was run: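 qHTS in human Jurkat T-cell leukemia line: 16 hr compound treatment at 37 °C, caspase-3/7 activity measured by Caspase-Glo luminescence. AC50 derived from Hill equation.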

[3] = Cellular Toxicity (caspase-3) HUV-EC-C (AID 656); conditions: HUV-EC-C cells, caspase-3 activation (apoptosis), vehicle = 0, 100 µM tamoxifen = 100%; series mostly up to 92.2 µM
How it was run: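 Concentration-dependent caspase 3/7 induction was assessed in HUV-EC-C cells exposed for 16 hours. Data scaled between DMSO and tamoxifen (100 uM) controls.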

[4] = Cellular Toxicity (caspase-3) SHSY5Y (AID 657); conditions: SH-SY5Y caspase-3 activation, DMSO zero, 10 µM staurosporine = 100%; series mostly up to 91.7 µM;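 note: cells exposed to compound for 16 hours at 37 °C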
How it was run: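 Readout: caspase-cleaved peptide-aminoluciferin substrate driving luciferase light in SH-SY5Y neuroblastoma cells after 16 h treatment. Response normalized to DMSO and 10 uM staurosporine controls.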

[5] = Cellular Toxicity (caspase-3) BJ (AID 658); conditions: BJ fibroblasts, luminescence, normalized: DMSO 0%, staurosporine 100%; series mostly up to 91.7 µM
How it was run: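 Readout: Caspase-Glo 3/7 luminescence increase in BJ cells after 16 hr treatment at 37 °C. Staurosporine and tamoxifen served as positive controls; AC50 values came from Hill modelling of data normalized to DMSO and 10 uM staurosporine.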

[6] = Cellular Toxicity (caspase-3) MRC-5 (AID 659); conditions: MRC-5 cells, luminescence, normalized: DMSO 0%, 10 µM staurosporine 100%; series mostly up to 91.7 µM
How it was run: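 Concentration-dependent caspase 3/7 activation is measured in human normal lung fibroblasts (MRC-5) following 16-hour treatment. AC50 values come from standard Hill-equation modeling of luminescence normalized to DMSO and 10 uM staurosporine.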

[7] = Cellular Toxicity (caspase-3) Mesangial (AID 660); conditions: mesangial cells, normalized: DMSO 0%, 100 µM tamoxifen 100%; series mostly up to 91.7 µM;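 note: combined caspase 3 and 7 activity read by Caspase-Glo luminescence; cells exposed to compound for 16 h before the caspase read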
How it was run: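 Mesangial cells, 1000/well, 5 h settle at 37 °C; compound 16 h, 37 °C; Caspase-Glo 3/7 reagent 20 min RT; luminescence. Norm.: DMSO = 0%, tamoxifen 100 uM = 100%. AC50, Hill fit.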

[8] = Cellular Toxicity (caspase-3) SK-N-SH (AID 661); conditions: SK-N-SH caspase-3 activation, qHTS, DMSO as zero, staurosporine as full; series mostly up to 91.7 µM
How it was run: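 Human neuroblastoma SK-N-SH, 1500 cells/well, 5 hr pre-incubation, then compound 16 hr, 37 °C. Caspase-Glo 3/7 reagent, 1 hr RT, luminescence. Norm. to DMSO/10 uM staurosporine; Hill-fit AC50.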

[9] = Cellular Toxicity (caspase-3) H-4-II-E (AID 663); conditions: H-4-II-E rat hepatoma, scaled: DMSO 0%, 100 µM tamoxifen 100%; series mostly up to 92.2 µM;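 note: cells exposed to compound for 16 hr before readout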
How it was run: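 Apoptosis induction is scored as increased luminescence from caspase 3/7 substrate cleavage in rat hepatoma H-4-II-E cells exposed to compound for 16 hr. Activity is scaled between DMSO and 100 uM tamoxifen.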

[10] = Cellular Toxicity (caspase-3) Hek293 (AID 664); conditions: HEK293 caspase-3 activation, DMSO = 0%, 100 µM tamoxifen = 100%; series mostly up to 92.2 µM;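 note: cells exposed to compound for 16 h at 37 °C before readout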
How it was run: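 Cells plated, 5 hr at 37 °C; compounds added; 16 hr at 37 °C; Caspase-Glo 3/7 reagent, 20 min RT; luminescence read. Activation expressed relative to DMSO and 100 uM tamoxifen, AC50 by Hill model.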

[11] = Cellular Toxicity (caspase-3) N2a (AID 665); conditions: N2a cells, luminescence, normalized: DMSO 0%, 10 µM staurosporine 100%; series mostly up to 92.2 µM;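 note: compound exposure lasted 16 h at 37 °C before readout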
How it was run: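 N2a cells, 1500/well, 5 h settle at 37 °C; cpd 16 h, 37 °C; Caspase-Glo 3/7, 1 h RT; luminescence. Norm: DMSO = 0, 10 uM staurosporine = 100%. AC50, Hill fit.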

[12] = Cellular Toxicity (caspase-3) NIH 3T3 (AID 666); conditions: NIH 3T3 caspase-3 activation, apoptosis/toxicity, 0% DMSO, 100% is 100 µM tamoxifen; series mostly up to 92.2 µM
How it was run: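 Luminescence from aminoluciferin released by caspase-3/7 cleavage of a peptide substrate served as read-out. Mouse fibroblast NIH 3T3 cells were exposed to compounds over a concentration range for 16 hours, and AC50 values came from standard Hill modelling.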

[13] = Cellular Toxicity (caspase-3) Renal Proximal Tubule (AID 667); conditions: renal proximal tubule cells, primary cells freshly taken from rat, solvent-only wells 0%, staurosporine 100%; series mostly up to 91.7 µM;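 note: cells exposed to compound for 16 hours at 37 °C before detection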
How it was run: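 Caspase-Glo 3/7 read-out, rat primary kidney proximal tubule cells. Compound exposure 16 h, 37 °C; detection after 1 h at RT. Activity scaled to DMSO and 10 uM staurosporine.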

[14] = molecular target: Cytochrome P450 3A4 (Homo sapiens) (UniProt P08684); experiment: qHTS Assay for Inhibitors and Substrates of Cytochrome P450 3A4 (AID 884); conditions: recombinant CYP3A4, Luciferin-PPXE luminescence; series mostly up to 57.1 µM; note: nearly all actives have a fitted effect of over 50% in size
Chain of Cytochrome P450 3A4 (Homo sapiens) (P08684 whole entry, looked up): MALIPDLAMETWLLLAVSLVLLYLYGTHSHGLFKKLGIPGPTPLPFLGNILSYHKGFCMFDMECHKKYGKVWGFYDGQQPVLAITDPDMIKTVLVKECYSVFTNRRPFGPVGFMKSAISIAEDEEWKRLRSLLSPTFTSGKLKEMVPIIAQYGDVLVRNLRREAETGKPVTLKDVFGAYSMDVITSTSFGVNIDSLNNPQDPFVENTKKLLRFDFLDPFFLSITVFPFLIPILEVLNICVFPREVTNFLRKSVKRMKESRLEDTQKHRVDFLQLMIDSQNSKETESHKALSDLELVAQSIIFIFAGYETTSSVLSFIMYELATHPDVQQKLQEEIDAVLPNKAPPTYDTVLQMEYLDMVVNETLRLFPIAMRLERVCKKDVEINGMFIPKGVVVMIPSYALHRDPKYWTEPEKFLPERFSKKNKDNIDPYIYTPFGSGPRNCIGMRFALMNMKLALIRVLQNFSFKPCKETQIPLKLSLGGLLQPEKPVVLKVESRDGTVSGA
How it was run: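 20 nM human CYP3A4 with 25 uM Luciferin-PPXE (at KM) in 200 mM KPO4, preincubated 10 min with compound; NADPH regeneration started a 60 min RT reaction. Luciferin detected by luminescence, normalized to 57 uM ketoconazole as full inhibition.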

[15] = molecular target: 3',5'-cyclic-AMP phosphodiesterase 4B (Homo sapiens) (UniProt Q07343); experiment: qHTS Assay for Inhibitors of PDE-IV (AID 607; active = well fitted activation curve with a large enough effect in the main read-out, with a control signal flat, not every such curve was filed as active); conditions: HEK293 ACTOne CNG channel cells, membrane potential fluorescence; series mostly up to 22.9 µM
Chain of 3',5'-cyclic-AMP phosphodiesterase 4B (Homo sapiens) (Q07343 whole entry, looked up): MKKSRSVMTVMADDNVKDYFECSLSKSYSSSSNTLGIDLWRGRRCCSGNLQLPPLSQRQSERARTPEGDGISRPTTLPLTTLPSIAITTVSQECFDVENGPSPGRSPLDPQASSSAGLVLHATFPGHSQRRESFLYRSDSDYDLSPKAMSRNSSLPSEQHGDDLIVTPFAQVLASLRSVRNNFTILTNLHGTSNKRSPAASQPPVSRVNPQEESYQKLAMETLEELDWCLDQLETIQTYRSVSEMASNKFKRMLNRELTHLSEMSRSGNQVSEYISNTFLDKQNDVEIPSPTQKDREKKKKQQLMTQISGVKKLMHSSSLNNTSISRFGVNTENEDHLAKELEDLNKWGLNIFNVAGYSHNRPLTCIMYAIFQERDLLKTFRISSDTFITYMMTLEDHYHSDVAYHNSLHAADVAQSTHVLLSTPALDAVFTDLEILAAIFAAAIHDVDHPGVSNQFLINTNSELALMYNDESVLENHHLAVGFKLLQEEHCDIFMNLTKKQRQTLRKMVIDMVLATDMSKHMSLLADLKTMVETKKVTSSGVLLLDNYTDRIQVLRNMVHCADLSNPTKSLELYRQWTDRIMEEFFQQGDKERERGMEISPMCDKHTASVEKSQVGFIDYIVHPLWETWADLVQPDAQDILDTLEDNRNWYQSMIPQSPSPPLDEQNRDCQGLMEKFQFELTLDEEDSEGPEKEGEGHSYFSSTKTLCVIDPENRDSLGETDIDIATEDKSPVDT
How it was run: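 The readout is membrane depolarisation from a cAMP-sensing CNG channel, detected with a potential dye at ex 535/em 590. Cells were HEK293-derived (endogenous PDE-IV) at 1000 cells/well, titrated up to 22.9 uM final.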

[16] = molecular target: Guanine nucleotide-binding protein G(i) subunit alpha-1 (Homo sapiens) (UniProt P63096); experiment: qHTS Assay for Inhibitors of RGS12 GoLoco Motif Activity (Green Fluorophore) (AID 879); conditions: Galphai1/FITC-RGS12 GoLoco peptide, fluorescence polarization; series mostly up to 57.1 µM;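 note: negative values mean loss of peptide binding seen as reduced polarization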
Chain of Guanine nucleotide-binding protein G(i) subunit alpha-1 (Homo sapiens) (P63096 whole entry, looked up): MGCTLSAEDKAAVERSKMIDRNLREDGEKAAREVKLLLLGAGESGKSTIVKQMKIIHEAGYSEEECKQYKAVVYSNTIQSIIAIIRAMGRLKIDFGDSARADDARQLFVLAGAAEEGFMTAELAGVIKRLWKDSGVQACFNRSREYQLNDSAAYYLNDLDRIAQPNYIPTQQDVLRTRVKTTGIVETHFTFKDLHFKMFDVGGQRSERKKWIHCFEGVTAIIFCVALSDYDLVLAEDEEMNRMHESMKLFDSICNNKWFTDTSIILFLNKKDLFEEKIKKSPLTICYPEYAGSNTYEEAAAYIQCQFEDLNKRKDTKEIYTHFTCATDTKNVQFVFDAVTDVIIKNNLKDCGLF
How it was run: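 Fluorescence polarization assay: 50 nM Gαi1 with 10 nM FITC-labeled RGS12 GoLoco peptide in 10 mM Tris pH 7.5, 150 mM NaCl, 0.1 mM GDP, 0.05% NP40, 10 min at room temperature with compound.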

[17] = molecular target: Cytochrome P450 3A4 (Homo sapiens) (UniProt P08684); experiment: qHTS Assay for Activators of Cytochrome P450 3A4 (AID 885); conditions: recombinant CYP3A4, Luciferin-PPXE luminescence, 60 min; series mostly up to 57.1 µM; note: nearly all actives have a fitted effect of over 65% in size
How it was run: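 Steps: enzyme/substrate mix dispensed; compound added, 10 min RT; NADPH regeneration solution added, 60 min RT; luciferin detection buffer stops reaction; 20 min later luminescence measured.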

[18] = qHTS Assay for Identification of Small Molecule Agonists for Thrombopoietin (TPO) Signaling Pathway (AID 917); conditions: TPO signaling pathway reporter cells, agonist qHTS, stimulated with TPO at its EC50; series mostly up to 38.5 µM
How it was run: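 IL-3-dependent murine pro-B Ba/F3 cells, stably transfected with human TPO receptor and GpIIb-promoter luciferase, are incubated 24 hrs at 37 C with test compound and 26 pM TPO; luciferase signal is read after 10 min at room temperature.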

[19] = Confirmation and Secondary Assay for Modulators of Hemoglobin Beta Chain Splicing at IVS2 654 locus (AID 910); conditions: HeLa EGFP-654 splicing reporter, GFP fluorescence, 48 h; series mostly up to 46.1 µM;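 note: HeLa cells stably carrying EGFP split by mutant beta-globin IVS2-654 intron; per-well total GFP intensity by laser scanning cytometry after 2-day treatment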
How it was run: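 Readout: per-well total peak green fluorescence (488 nm ex, 500–520 nm em) from objects 5–250 µm, reflecting correct splicing of an EGFP-654 reporter. Compounds were applied for 2 days at 37 °C to overnight-plated HeLa EGFP-654 cells; controls were DMSO and 500 nM IVS2-654 PNA.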

[20] = molecular target: Cytochrome P450 2C19 (Homo sapiens) (UniProt P33261); experiment: qHTS Assay for Inhibitors and Substrates of Cytochrome P450 2C19 (AID 899); conditions: recombinant CYP2C19, luciferin-H EGE luminescence; series mostly up to 57.1 µM; note: nearly all actives have a fitted effect of over 60% in size
Chain of Cytochrome P450 2C19 (Homo sapiens) (P33261 whole entry, looked up): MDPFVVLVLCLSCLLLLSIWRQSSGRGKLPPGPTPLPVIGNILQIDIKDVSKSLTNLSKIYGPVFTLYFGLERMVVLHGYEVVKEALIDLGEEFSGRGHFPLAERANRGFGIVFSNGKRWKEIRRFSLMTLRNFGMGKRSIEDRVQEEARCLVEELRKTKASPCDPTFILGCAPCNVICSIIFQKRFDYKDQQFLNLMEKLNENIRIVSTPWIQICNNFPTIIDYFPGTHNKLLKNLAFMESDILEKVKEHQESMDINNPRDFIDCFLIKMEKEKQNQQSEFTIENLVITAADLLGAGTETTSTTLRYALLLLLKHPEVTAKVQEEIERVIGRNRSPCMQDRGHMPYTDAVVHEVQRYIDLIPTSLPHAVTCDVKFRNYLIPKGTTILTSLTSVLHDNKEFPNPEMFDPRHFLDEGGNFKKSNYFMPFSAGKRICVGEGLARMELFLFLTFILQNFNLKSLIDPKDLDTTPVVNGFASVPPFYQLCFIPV
How it was run: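 Reactions contain 5nM enzyme, 10uM Luciferin-H EGE (KM) and 50mM KPO4; compound preincubates 10 min at 37C, NADPH regeneration starts turnover for 60 min. Luminescence after detection reagent gives activity.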

Measured: outcome

COc1ccc(CCC(=O)c2c(O)cc(O[C@@H]3O[C@H](CO)[C@@H](O)[C@H](O)[C@H]3O[C@@H]3O[C@@H](C)[C@H](O)[C@@H](O)[C@H]3O)cc2O)cc1O
not listed: [15] | [16] | [17] | [18] | [19] | [20]
inactive: all other assays above

C[C@]1(C2CCCC2)Cc2cc(OCC(=O)O)c(Cl)c(Cl)c2C1=O
inactive: [15] | [16] | [17] | [18]

CCOC(=O)C(CCc1ccccc1)NC(C)C(=O)N1Cc2ccccc2CC1C(=O)O (stereo unspecified)
inactive: [14] | [19]

CCc1cccc2c3c([nH]c12)[C@@](CC)(CC(=O)O)OCC3
inactive: [15]

C=C1C[C@]23C[C@@]1(O)CC[C@H]2[C@@]12C=C[C@H](O)[C@@](C)(C(=O)O1)[C@H]2[C@@H]3C(=O)O
not listed: [14] | [15] | [16] | [17] | [18] | [19] | [20]
inactive: all other assays above

CC(C)C[C@H](NC(=O)[C@@H]1O[C@H]1C(=O)O)C(=O)NCCCCN=C(N)N
inactive: [15] | [16] | [17] | [20] | [18]

O=C(/C=C/C=C/c1ccc2c(c1)OCO2)N1CCCCC1
inactive: [17] | [19]
